For 17 compounds, Percent Effect results are on record in ChEMBL document CHEMBL3988442, “University of Dundee, Small-Polar-MMV Screening Library” (2021).

Assay [1] has as its target T1, Aspartate--tRNA(Asp/Asn) ligase (Mycobacterium tuberculosis (strain ATCC 25618 / H37Rv)) (UniProt P9WFW3). Note: in the data most compounds retested in dose-response had high values.
T1 sequence (whole entry): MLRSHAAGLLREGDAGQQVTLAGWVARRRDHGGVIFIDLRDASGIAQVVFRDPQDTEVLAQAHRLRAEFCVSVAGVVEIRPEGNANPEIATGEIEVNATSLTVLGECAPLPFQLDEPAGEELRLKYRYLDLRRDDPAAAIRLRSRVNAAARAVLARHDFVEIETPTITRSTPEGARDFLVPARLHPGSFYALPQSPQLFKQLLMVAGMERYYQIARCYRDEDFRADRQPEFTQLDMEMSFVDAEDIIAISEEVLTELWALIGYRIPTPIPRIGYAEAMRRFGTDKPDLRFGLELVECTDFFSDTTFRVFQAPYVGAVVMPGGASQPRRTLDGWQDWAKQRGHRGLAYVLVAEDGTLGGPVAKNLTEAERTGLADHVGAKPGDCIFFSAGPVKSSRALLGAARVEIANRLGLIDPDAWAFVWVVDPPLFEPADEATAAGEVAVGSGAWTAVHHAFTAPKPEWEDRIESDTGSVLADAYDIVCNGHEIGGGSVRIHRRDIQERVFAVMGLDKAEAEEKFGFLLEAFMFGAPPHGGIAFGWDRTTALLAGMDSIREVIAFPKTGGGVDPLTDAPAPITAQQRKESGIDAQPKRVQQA
Kind of assay: Assay for Asp RNA synthetase-1 from Mycobacterium tuberculosis. In kind it is functional. Also noted: scale not given: direction of the effect not stated beside the values. Particulars: 30 µM.

Assay [2] addresses Shiga toxin 2 (Escherichia coli O157:H7) (UniProt P09385+P09386). Kind of assay: E. coli 0.157:H7 Shiga Toxin SOP - stx2 screening assay. In kind it is functional. Also noted: scale not given: direction of the effect not stated beside the values. Particulars: 30 µM.

With `CSCC(=O)N1CCCN(c2ccccc2C)CC1`, the Percent Effect in assay [1] was 0.55%; in assay [2], -18.5%.

Consider `COc1ccccc1C(=O)N1CC(Cc2nccc3ccn(C)c23)C1`, for which the Percent Effect in assay [1] is -0.878%; in assay [2], -11.7%.

For `CCCNC(=O)CN1CCC(C(=O)Nc2cnn(CC)c2)CC1`, the Percent Effect in assay [1] was 0.927%; in assay [2], 20.3%.

For the compound `CC(NC(=O)COc1ccc(F)cc1)c1nnc2n1CCCCC2` (centres undefined), the Percent Effect in assay [1] is 8.46%; in assay [2] it was 13.1%.

As for `O=S(=O)(NCC1CCOc2ccccc2C1)N1CCOCC1` (centres undefined), the Percent Effect in assay [1] was 6.99%; in assay [2], -16%.

With `Oc1ccc(N2CCN(Cc3cc4c(cc3Br)OCCO4)CC2)cc1`, the Percent Effect turned out to be 4.07% in assay [1] and 6.03% in assay [2].

For the compound `CCOCCCNc1nc(O)cc(C2CC(=O)N(C)C2)n1` (centres undefined), the Percent Effect is -1.77% in assay [1] and -22.7% in assay [2].

For the compound `Cn1cc(S(=O)(=O)N2CCCC2CC(=O)c2cccs2)cn1` (centres undefined), the Percent Effect in assay [1] is 1.01%; in assay [2] it was -9.63%.

`CCn1cc(CN2CCCC(CO)(CCc3ccccc3)C2)c(C)n1` (centres undefined): the Percent Effect in assay [1] was 0.494%; in assay [2], -5.78%.

For the compound `Cc1cc(CN(C)C2CCCN(Cc3noc(C4CC4)n3)C2)no1` (centres undefined), the Percent Effect in assay [1] is 1.66%; in assay [2] it was 28%.

`Cc1ccc2c(ccn2CCC(=O)NC[C@@H]2CCCN3CCCC[C@H]23)c1`: the Percent Effect in assay [1] is -0.958%; in assay [2], -5.27%.

In the case of `O=C(CN1CCOC(Cn2cccn2)C1)NCc1cccs1` (centres undefined), the Percent Effect in assay [1] is -1.46%; in assay [2], -9.71%.

As for `Cc1nsc(NC(=O)N2CCN(Cc3ccc(F)cc3)C(=O)C2)n1`, the Percent Effect in assay [1] was 2.26%; in assay [2], -7.74%.

For the compound `CC(C)CNC(=O)CN1C=Nc2ccccc2S1(=O)=O`, the Percent Effect in assay [1] is 5.2%; in assay [2], 32.2%.

As to `Cc1cc(-c2nnc(SCC(=O)O)n2C(C)c2ccccc2)nn1C` (centres undefined), the Percent Effect in assay [1] was 2.15%; in assay [2], 2.98%.

For `Cn1cccc1C(=O)N1CCC2(CC1)CN(c1cncnc1)C(=O)CO2`, the results for the Percent Effect in assay [1] and in assay [2] were -4.72% and -1.71%, respectively.

As to `COc1ccc(C2=CCN(C(=O)C3CC(=O)N(C4CC4)C3)CC2)cc1` (centres undefined), the Percent Effect worked out at 1.54% in assay [1] and 2.8% in assay [2].
